HT1080-NT tox – kills 2HG-producing HT-1080-NT fibrosarcoma cells | AID 686970 | HT-1080-NT fibrosarcoma viability, CellTiter-Glo ATP luminescence, 48 h | actives 1.6% (n = 360,000) | Potency, µM (top dose mostly 46.1 µM), for inactives: top-dose activity, negative = less viability, hits mostly cytotoxic;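 further: NT is the 2HG producing partner of a matched IDH1 knockdown line; potency means the concentration at half of the fitted maximal effect; 0% = DMSO-treated cells and -100% = media-only wells without cells; nearly all actives have a fitted effect of over 55% in size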
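Fibrosarcoma NT cells, 750 per well in 5% FBS RPMI, were exposed to compound for 48 hours. Viability: CellTiter-Glo luminescence.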
HT1080 IDH1KD tx – toxicity to HT-1080 IDH1 knockdown cells (counter line) | HT-1080 IDH1 knockdown viability, ATP luminescence, 48 h | Potency, µM (series often up to 46.1 µM), inactives show top-dose activity, negative = toxicity, actives largely listed as cytotoxic | actives 2% (n = 360,000) | AID 686971;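 further: potency means the concentration at half of the fitted maximal effect; 0% = DMSO wells and -100% = cell-free medium wells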
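HT-1080-IDH1KD cells (IDH1 knocked down), 750/well in RPMI with 5% FBS, treated with compound 48 h at 37 degrees C. Viability by CellTiter-Glo luminescence, normalised to DMSO and no-cell wells; concentration-response curves classed.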
KB-V1 cytotox – KB-V1 MDR subline cytotoxicity; KB-V1 MDR cells viability, CellTiter-Glo, 72 h; Potency, µM (titrated, usually from 46.1 µM), usual class: cytotoxic; actives 3.4% (n = 400,000); AID 1347076; further: potency means the concentration at half of the fitted maximal effect; nearly all actives have a fitted effect of over 60% in size
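KB-V1 cells (P-gp-expressing MDR subline of KB-3-1) in phenol-red-free DMEM with 10% FBS were exposed to library compounds over a concentration series for 72 h at 37 degrees C. Viability read by CellTiter-Glo luminescence; concentration-effect curves fitted after normalization.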
KB-3-1 cytotox – KB-3-1 parental cell cytotoxicity. KB-3-1 viability, CellTiter-Glo ATP luminescence, 72 h. Potency, µM (doses to about 46.1 µM), hits mostly cytotoxic. actives 1.4% (n = 400,000). AID 1347075; further: potency means the concentration at half of the fitted maximal effect; nearly all actives have a fitted effect of over 60% in size
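Parental KB-3-1 viability, qHTS format: 72 h compound exposure, 37 °C; CellTiter-Glo; media-only wells and DMSO plates as controls; concentration-effect fits on corrected data.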
IL1B secr inh – inhibitors of inflammasome signaling (IL-1 beta secretion) | THP-1 LPS/ATP IL-1B secretion, AlphaLISA, 16 h; active compounds read low | activity change, % at 57.5 µM | actives 4.7% (n = 360,000) | AID 743279; in the data active means activity change below about -50%; inconclusive means mostly about -30% to -49%
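THP-1 cells pretreated 1 hr with compounds (up to 57.5 uM final), then stimulated with LPS (250 ng/mL final) plus ATP (1.25 mM final); secreted IL-1B measured by AlphaLISA after 16 hr, decreased signal indicating inhibition.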
The depositor's hits bear a star; i = inactive; ? = inconclusive; · = no result shown. In the library only some 8.8% were active in any assay of this set; here they are far more common. Unless noted, the call rests on the fitted dose curve; in most records, active means well fitted curve in the direction sought with a large enough effect; inconclusive means small, poorly fitted or top-dose-only effect, or another doubt; inactive means no such curve, though single readings can be large; an effect the other way counts as inactive or inconclusive. Unless noted, on the % scale 0 is the no-effect control and ±100 the full control effect.

SMILES	HT1080-NT tox	HT1080 IDH1KD tx	KB-V1 cytotox	KB-3-1 cytotox	IL1B secr inh
NS(=O)(=O)c1cccc(NC(=O)COC(=O)C2(c3cccc(F)c3)CCCC2)c1	-11.1%	-11.9%	i	i	-53.1*
COc1ccc(CCNC(=O)CSc2ccccn2)cc1OC	0.0%	17.0%	i	i	0.0
CC(=O)c1ccc(OC(C)C(=O)NCC2(N3CCOCC3)CCCCC2)cc1 (stereo not drawn)	7.5%	4.2%	i	i	21.9
Cc1ccc(Cl)c(OCCCCN(C)Cc2ccccc2)c1	?	?	20.6µM*	i	-56.9*
O=C(CNCCC1=CCCCC1)Nc1ccc(N2CCCCCC2)cc1	?	?	?	?	-86.6*
CN(Cc1ccccc1)C(=O)CC(=O)N(C)Cc1ccccc1	20.1%	?	i	i	10.2
Cc1ccc(/C=C/C(=O)NCCc2cccc(Cl)c2)o1	?	?	i	i	-65.2*
Cc1nc(N2CCN(c3ccccn3)CC2)c2c(C)c(C(=O)Nc3ccc(F)cc3F)sc2n1	5.0%	2.3%	11.6µM*	i	-20.6
COc1cc(/C=C/C=C2/CC/C(=C/C=C/c3ccc(O)c(OC)c3)C2=O)ccc1O	-11.0%	-9.5%	i	i	-91.9*
Cc1noc(C)c1NC(=O)Nc1ccc2c(c1)C(=O)N([C@H](C)CO)C[C@H](C)[C@H](CN(C)C)O2	-0.6%	-4.1%	i	i	-1.3
COC(=O)C1(O)CC(C(C)C)=NN1C(=O)c1ccccc1 (stereo not drawn)	24.5%	24.6%	i	i	4.7
COc1cc(/C=C/C(=O)O)ccc1OS(=O)(=O)c1ccc(C)cc1	-3.7%	-10.1%	i	i	-0.7
CC(C)C[C@@H]1CN(CCCC[C@H]2CNC(=O)C(=O)N2CCC2CCCCC2)C(=O)C(=O)N1Cc1ccccc1	?	?	i	i	?
CCOC(=O)CC1=CCc2c1ccc(OC)c2OC	18.8%	?	?	i	13.3
C/C(=N\Nc1nc(C)c(C)s1)c1ccc([N+](=O)[O-])cc1	20.6µM*	16.4µM*	?	?	-87.7*
O=[N+]([O-])c1cc(S(=O)(=O)C(F)(F)F)ccc1Sc1nc2ccccc2[nH]1	?	18.4µM*	i	?	-102.9*
CCN(CC)c1ccc(Nc2nc(N3CCOCC3)c3ccccc3n2)cc1	11.2µM*	?	2.59µM*	8.2µM*	-110.6*
C=C(CCC(=O)c1ccccc1)C(=O)c1ccccc1	25.9µM*	?	?	?	-83.4*
O=C(c1ccccc1)c1ccc2ccccc2c1	12.5%	10.9%	i	i	-8.6
O=C(CSc1nnc(-c2ccccc2)n1-c1ccccc1)c1cccs1	-1.6%	-2.0%	20.6µM*	i	-23.4
CN(CC(=O)NCCc1ccccc1)S(=O)(=O)c1cccc2nsnc12	5.7%	17.3%	9.2µM*	i	?
CCCCOCCCNC(=O)C[C@@H]1C[C@@]2(C(=O)OC)CCCCC=C2N(Cc2cccc3ccccc23)C1=O	?	?	?	?	-51.3*
O=C(c1ccccc1)N(C1=NCCCCS1)c1ccccc1	-2.3%	-3.8%	?	i	-5.5
O=C(Cc1ccc(-n2cccc2)cc1)NCc1ccccc1Cl	8.2µM*	8.2µM*	i	?	-5.6
Cc1cc2c(ccc3[nH]onc32)n1	-12.6%	-4.4%	i	i	-60.2*
SMILES	HT1080-NT tox	HT1080 IDH1KD tx	KB-V1 cytotox	KB-3-1 cytotox	IL1B secr inh
O=C(CC1C(=O)N(c2ccc(Cl)cc2)C(=S)N1CCc1ccncc1)Nc1ccc(F)cc1 (stereo not drawn)	?	?	i	i	-62.5*
Cc1cccc(/C=N/NC(=O)c2ccc(Br)cc2)c1	7.7%	4.1%	?	i	-2.6
CC(C)CC(=O)/C(=C\c1ccc(Cl)cc1Cl)n1cncn1	5.8µM*	2.91µM*	i	?	-104.0*
O=C(NC1CCC(O)CC1)c1cc(-c2ccc(Cl)cc2)nc2ccccc12 (stereo not drawn)	-2.1%	19.8%	i	i	-55.1*
C=C(C)C1CC=C(C)/C(=N\NC(=S)Nc2ccc(C)cc2)C1 (stereo not drawn)	-15.9%	-8.3%	16.4µM*	?	-5.0
Cc1ccc(-c2cc(C(F)F)n3ncc(C(=O)N4CCCc5ccccc54)c3n2)cc1	-2.3%	-2.4%	i	i	12.2
O=C(Cc1ccccc1)Nc1nc2ccccc2[nH]1	-2.2%	-24.4%	i	i	-5.2
CCOc1ccc(C2C(C(N)=O)=C(C)Nc3nc(-c4ccc(OC)cc4)nn32)cc1 (stereo not drawn)	·	·	i	i	·
CCc1ccc(NC(=O)C(=O)NCCOc2ccccc2Cl)cc1	?	-27.4%	?	i	14.6
C=CCn1c(SCc2c(C)noc2C)nc2sc3c(c2c1=O)CCCCC3	-8.4%	-24.5%	?	i	-8.4
Cc1coc2c1C(=O)C(=O)c1c-2ccc2c1CCCC2(C)C	-17.2%	-17.1%	7.31µM*	6.51µM*	30.9
COc1ccc(-c2c(-c3ccc4c(c3)OCO4)noc2-c2ccsc2)cn1	·	·	?	i	·
C=CCOc1nc2c(c(=O)n(C)c(=O)n2C)n1Cc1ccccc1	-0.8%	1.0%	8.2µM*	?	·
O=S(=O)(c1ccc(NC(=S)NC23CC4CC(CC(C4)C2)C3)cc1)N1CCCCC1	0.1%	2.3%	?	?	-3.2
NC(CO)c1csc(Nc2ccc(C(F)(F)F)cn2)n1 (stereo not drawn)	-15.2%	-24.7%	i	i	-5.4
O=S(=O)(c1cnc(Cl)c(Br)c1)N1CCCCCC1	10.1%	-2.2%	i	i	-103.7*
Cc1ccc(CN2C(=O)C3(SCC(=O)N3c3ccc(C)c(C)c3)c3ccccc32)cc1 (stereo not drawn)	·	·	18.4µM*	20.6µM*	·
CC(=O)Nc1ccc(S[C@@H](CCN2CC[C@H](C(C)(C)C)CCC2=O)c2ccccc2)cc1	-28.5%	?	?	?	-74.5*
COc1cc2c(cc1OC)C(COc1ccc(F)cc1)N(C(=O)c1cccc(F)c1)CC2 (stereo not drawn)	·	·	i	i	·
S=C(Nc1cccc(Cl)c1)N1CCN(Cc2ccccc2)CC1	11.8%	13.1%	i	i	6.6
Cc1sc(NC(=O)CSc2nnc(N)s2)c(C#N)c1C	-11.0%	-9.7%	i	i	-6.9
Cc1nn(C)c2c1c(C(F)(F)F)cc(=O)n2CC(=O)NCc1ccc(OC(C)C)cc1	·	·	i	i	·

Screening results (PubChem)
